Assay outcomes as filed in PubChem BioAssay.
An excerpt weighted towards active compounds, which were near 7.8% of everything screened.
PostGolgi ctrl: growth inhibition of yeast control strain, primary screen, counter-screen for post-Golgi transport modulator project | hit rate 5% among 98,000 | inhibition, % at 10 µM | efflux-deficient yeast background strain, growth absorbance A615, 16 h
sEH activator: soluble epoxide hydrolase activators, primary screen, biochemical, human sEH. Bifunctional epoxide hydrolase 2 (Homo sapiens), P34913. purified human sEH enzymatic activity, activator screen. activation, % at 2 µM. hit rate 0.04% among 91,000. AID 717, 2007; in the data active means activation above about 37%
Target sequence (P34913 whole entry, looked up): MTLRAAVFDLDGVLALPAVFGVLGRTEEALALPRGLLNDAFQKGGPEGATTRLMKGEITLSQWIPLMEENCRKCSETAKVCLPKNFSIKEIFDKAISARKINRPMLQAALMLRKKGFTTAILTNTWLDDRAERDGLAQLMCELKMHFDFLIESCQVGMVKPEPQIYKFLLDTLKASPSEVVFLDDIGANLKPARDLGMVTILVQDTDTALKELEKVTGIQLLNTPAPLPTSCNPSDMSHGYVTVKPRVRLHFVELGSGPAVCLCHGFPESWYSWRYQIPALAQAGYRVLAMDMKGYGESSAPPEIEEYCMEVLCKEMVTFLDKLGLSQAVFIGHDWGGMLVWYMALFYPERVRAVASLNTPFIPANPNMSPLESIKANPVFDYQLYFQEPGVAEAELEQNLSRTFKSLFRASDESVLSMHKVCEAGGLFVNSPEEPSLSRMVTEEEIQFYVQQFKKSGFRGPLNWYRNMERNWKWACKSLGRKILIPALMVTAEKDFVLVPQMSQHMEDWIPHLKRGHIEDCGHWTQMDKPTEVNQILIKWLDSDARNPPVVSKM
PostGolgi yeast: phenotypic screen on post-Golgi transport, primary screen | hit rate 0.9% among 98,000 | post-Golgi transport phenotypic cell assay | inhibition, % at 10 µM;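 further: yeast cells grown in 1536-well plates; yeast grown about 18 h at 30C before absorbance read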
sEH inhibitor: soluble epoxide hydrolase inhibitors, primary screen, biochemical, human sEH; Bifunctional epoxide hydrolase 2 (Homo sapiens), P34913; recombinant human sEH enzymatic activity assay; inhibition, % at 2 µM; hit rate 0.34% among 91,000; AID 707, 2007; in the data active means inhibition above about 80%
Cav3 T inh: Cav3.2 calcium influx blockers – cell-based, Fluo-4 calcium fluorescence, FDSS, MLSMR library, primary screen; Cav3.2-expressing cells; stronger effect = lower value; B-score at 10 µM; hit rate 4% among 100,000; Voltage-dependent T-type calcium channel subunit alpha-1H (Homo sapiens), O95180;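 active means single-dose well whose peak fluorescence ratio is a statistical outlier from its plate by either plate-standardised score or position-corrected B-score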
Numbers without * were called inactive. Unless noted, no stated cut-off is given here; in the data, active means inhibition above about 30%; inactive means the rest.

`O=C(CSc1ncnc2sc3c(c12)CCCC3)c1ccccc1` gave sEH activator -12.7, sEH inhibitor 13.2 and Cav3 T inh -0.474.
COC(=O)C1=C(C(=O)OC)[C@@H]2N(C)c3ccc(OC)cc3[C@@]23C[C@@H](C(=O)OC)N(C(=O)COCc2ccccc2)C3=N1 was read as Cav3 T inh -0.0345.
COC(=O)C(O)(CC(=O)Nc1cc(Cl)ccc1Cl)C(F)(F)F (stereo not given) was read as sEH activator 8.5, sEH inhibitor -6.0 and Cav3 T inh 0.207.
Screening COc1cccc(-c2nnc(SCC(=O)NCc3ccc4c(c3)OCO4)n2Cc2ccco2)c1 returned PostGolgi ctrl 22.6, sEH activator -7.3, PostGolgi yeast 7.0, sEH inhibitor 9.5 and Cav3 T inh -4.65*.
`Cc1[nH]c2ccccc2c1-c1nc2ccccc2[nH]1` gave PostGolgi ctrl 1.0, PostGolgi yeast 1.4 and Cav3 T inh -0.072.
For O=C(Cn1c(C(=O)N2CCN(C3CCCCC3)CC2)cc2sccc21)c1ccccc1 the results were PostGolgi ctrl 30.7*, sEH activator -2.9, PostGolgi yeast 5.1, sEH inhibitor 4.9 and Cav3 T inh -0.232.
O=C(CN1CCN(c2ccccn2)CC1)N1c2ccccc2Sc2ccc(C(F)(F)F)cc21 was read as PostGolgi ctrl 41.0*, sEH activator 10.1, PostGolgi yeast 3.5, sEH inhibitor -12.0 and Cav3 T inh -6.19*.
For Cc1ccc2cc(CN(CCO)Cc3nnnn3Cc3ccc(F)cc3)c(=O)[nH]c2c1 the results were PostGolgi ctrl -5.1, sEH activator -2.1, PostGolgi yeast 36.9*, sEH inhibitor 3.1 and Cav3 T inh 0.0919.
Screening Cc1ccc(CNC(=O)Cn2cccc2C(=O)c2ccccc2)cc1 returned PostGolgi ctrl -4.3, sEH activator -2.6, PostGolgi yeast 26.8, sEH inhibitor 4.0 and Cav3 T inh -4.89*.
Cc1ccccc1OCC(=O)Nc1sc(C(=O)Nc2cccc(C)c2C)c(C)c1C#N was read as PostGolgi ctrl -1.9, sEH activator 10.0, PostGolgi yeast -2.2, sEH inhibitor -8.9 and Cav3 T inh 0.0807.
CCC(C)(C)n1nnnc1C(c1cc2cc3c(cc2[nH]c1=O)OCO3)N1CCN(C)CC1 (stereo not given) was read as PostGolgi ctrl 0.3, sEH activator 10.3, PostGolgi yeast 30.3*, sEH inhibitor -11.2 and Cav3 T inh 0.144.
For Cc1oc(-c2ccccc2)cc1C(=O)Nc1cccc2ccccc12 the results were PostGolgi ctrl 30.3*, sEH activator 3.0, PostGolgi yeast -7.7, sEH inhibitor -0.1 and Cav3 T inh -4.97*.
CCOc1cccc(NC(=O)C2CC(=O)N(C)C(=Nc3ccccc3)S2)c1 (stereo not given) was read as PostGolgi ctrl 15.7, sEH activator 18.0, PostGolgi yeast 5.8, sEH inhibitor -18.6 and Cav3 T inh -4.48*.
For NC(=O)CSc1nc(-c2ccccc2Cl)ns1 the results were PostGolgi ctrl 3.3, sEH activator 5.7, PostGolgi yeast -6.3, sEH inhibitor -8.3 and Cav3 T inh 0.925.
Screening Cc1ccccc1-n1c(=O)c2c(n3cnnc13)-c1ccccc1CC21CCCCC1 returned PostGolgi ctrl 19.2, sEH activator 15.5, PostGolgi yeast -1.9, sEH inhibitor -14.5 and Cav3 T inh 2.73.
For Fc1ccc(Cn2nnc(-c3ccc(CN4CCOCC4)cc3)n2)cc1 the results were PostGolgi ctrl 30.5*, sEH activator 26.9, PostGolgi yeast 89.3* and sEH inhibitor -26.2.
For CCOC(=O)N1CCN(C(=O)CN(Cc2ccccc2)S(=O)(=O)c2ccc(OC)c(C)c2)CC1 the results were PostGolgi ctrl 30.0*, sEH activator 8.1, PostGolgi yeast -5.0, sEH inhibitor -7.5 and Cav3 T inh -0.538.
For Cc1ccc(S(=O)(=O)N(CC(=O)N2CCC(C(N)=O)CC2)c2cccc(C(F)(F)F)c2)cc1 the results were PostGolgi ctrl 4.6, sEH activator 22.4, PostGolgi yeast 42.8*, sEH inhibitor -24.9 and Cav3 T inh 0.332.
COc1ccc(C2=NN(CN3C(=O)C(=O)c4ccccc43)C(c3ccc(C)cc3)C2)cc1 (stereo not given) was read as PostGolgi ctrl 4.7, sEH activator -1.7, PostGolgi yeast -6.1, sEH inhibitor 3.0 and Cav3 T inh -0.522.
CCn1c(CSCc2ccc(C)cc2)nnc1SCC(=O)N1CCN(c2ccccc2)CC1 was read as PostGolgi ctrl 14.7, sEH activator 17.1, PostGolgi yeast 15.1, sEH inhibitor -13.7 and Cav3 T inh -5.65*.
`O=C(NC(=O)c1ccncc1)NC(c1ccccc1)c1ccccc1` gave PostGolgi ctrl 9.6, sEH activator 13.7, PostGolgi yeast 0.5, sEH inhibitor -13.8 and Cav3 T inh 0.81.
For COCCn1nnnc1C(c1ccc(Cl)cc1)N1CCSCC1 (stereo not given) the results were PostGolgi ctrl 1.7, sEH activator -1.7, PostGolgi yeast -1.4, sEH inhibitor 1.2 and Cav3 T inh -0.687.
Screening Cc1ccc(C(=O)NCCCN2CCOCC2)o1 returned sEH activator 1.3, sEH inhibitor -1.1 and Cav3 T inh 0.689.
CCOC(=O)N1CCC(NC(=O)CSCc2cnn(-c3ccccc3)c2-n2cccc2)CC1 was read as PostGolgi ctrl 2.6, sEH activator -67.0, PostGolgi yeast 9.2, sEH inhibitor 66.4 and Cav3 T inh -0.0212.
Screening O=C(/C=C(\O)c1ccc(Cl)cc1)C(=O)NNC(=O)C(O)(c1ccccc1)c1ccccc1 returned PostGolgi ctrl 24.1, sEH activator 1.7, PostGolgi yeast 15.0, sEH inhibitor 1.1 and Cav3 T inh -8.63*.
Cn1c(SCC(=O)OC2CCCCC2)nnc1-c1ccco1 was read as sEH activator -6.7, sEH inhibitor 6.7 and Cav3 T inh -0.0627.
For CC(C(=O)N(C1CC1)C1(C(=O)Nc2ccccc2)CCCC1)N1C(=O)c2ccccc2C1=O (stereo not given) the results were PostGolgi ctrl 45.0*, PostGolgi yeast 1.6 and Cav3 T inh -2.02.
Screening CCCn1c(NCc2c[nH]c3ccccc23)nc2ccccc21 returned PostGolgi ctrl -0.1, sEH activator 4.9, PostGolgi yeast -4.0, sEH inhibitor -8.0 and Cav3 T inh -5.94*.
Cc1nn(-c2ccccc2)c(-c2ccccc2)c1C(=O)O was read as PostGolgi ctrl 17.5, sEH activator 2.5, PostGolgi yeast 0.8, sEH inhibitor -2.2 and Cav3 T inh 0.0582.
`Cc1cc2oc(=O)cc(CN3CCCCC3)c2cc1C(C)C` gave PostGolgi ctrl 8.2, sEH activator 2.4, PostGolgi yeast -6.3, sEH inhibitor -0.7 and Cav3 T inh -4.73*.
O=c1c2ccccc2c(-c2ccccc2)nn1-c1ccc(Cl)c(Cl)c1 was read as PostGolgi ctrl 26.3, sEH activator 0.0, PostGolgi yeast 8.8, sEH inhibitor -2.0 and Cav3 T inh -0.841.
`O=C(CN1CCN(c2ccc(F)cc2)CC1)N1CCC(Cc2ccccc2)CC1` gave PostGolgi ctrl 31.0*, sEH activator 4.2, PostGolgi yeast 2.4, sEH inhibitor -5.6 and Cav3 T inh -0.533.
